Cycloheximide cs: Cycloheximide Counterscreen for Small Molecule Inhibitors of Shiga Toxin. cell reporter, cycloheximide protein synthesis inhibition counterscreen. max response, %. actives 12% (n = 300,000); in the data active means max response mostly above about 13%, no sharp cut-off; inactive means mostly below about 14%; further: read at 38.3 µM for the half of the compounds with a filed dose
Tb PYK inh: qHTS of Trypanosoma Brucei Inhibitors; AID 624173, 2012; TbPYK enzyme, Kinase-Glo Plus ATP luminescence, 45 min; Potency, µM (series often up to 76.8 µM), most hits filed as inhibitors; actives 0.12% (n = 410,000); further: nearly all actives have a fitted effect of over 50% in size
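Quantitative HTS: titrated library compounds versus trypanosomal pyruvate kinase in TEA buffer (pH 7.2) containing KCl, MgCl2, BSA and Tween-20. Reactions were initiated with ADP, 130 uM final. Kinase-Glo Plus luminescence was read after 45 min at RT.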
Shiga toxin inh: A qHTS for Small Molecule Inhibitors of Shiga Toxin; Vero cells, Shiga toxin protein synthesis inhibition reporter; inhibition, % at 38.7 µM; actives 9.2% (n = 290,000); AID 2315, 2010; in the data active means inhibition mostly above about 28%, no sharp cut-off; inactive means mostly below about 43%
LmPK inhibitor: qHTS Assay for Inhibitors of Leishmania Mexicana Pyruvate Kinase (LmPK); AID 1721, 2009; purified LmPK, Kinase-Glo ATP luminescence, 1 h; Q27686; actives 0.37% (n = 290,000); Potency, µM (top dose mostly 57.5 µM), most hits filed as inhibitors
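Kinase-Glo luminescence read after 1 h RT reaction of 0.1 nM LmPK with 0.5 mM PEP and 0.1 mM ADP. Activity scaled between uninhibited and enzyme-free controls.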
Sm TGR inh: qHTS Assay for the Inhibitors of Schistosoma Mansoni Peroxiredoxins; Schistosoma mansoni thioredoxin glutathione reductase (TGR), Q962Y6; purified TGR, DTNB reduction, TNB absorbance 405 nm; Potency, µM (series often up to 114 µM), actives largely listed as inhibitors; actives 3% (n = 360,000); AID 485364, 2010; further: nearly all actives have a fitted effect of over 60% in size
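TGR 20 nM + NADPH 100 uM (dispensed conc.), cpd preinc 15 min RT; start with NADPH (500 uM addition) then DTNB (15 mM addition). Kinetic TNB absorbance, 405 nm filter. Four-parameter Hill fit across titration.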
FBPA Giardia inh: qHTS Assay for Inhibitors of Fructose-1,6-bisphosphate Aldolase from Giardia Lamblia; A8B2U2; purified Giardia FBPA; Potency, µM (doses to about 59.6 µM), most hits filed as inhibitors; actives 0.71% (n = 290,000); further: nearly all actives have a fitted effect of over 55% in size
Target sequence (A8B2U2 whole entry, looked up): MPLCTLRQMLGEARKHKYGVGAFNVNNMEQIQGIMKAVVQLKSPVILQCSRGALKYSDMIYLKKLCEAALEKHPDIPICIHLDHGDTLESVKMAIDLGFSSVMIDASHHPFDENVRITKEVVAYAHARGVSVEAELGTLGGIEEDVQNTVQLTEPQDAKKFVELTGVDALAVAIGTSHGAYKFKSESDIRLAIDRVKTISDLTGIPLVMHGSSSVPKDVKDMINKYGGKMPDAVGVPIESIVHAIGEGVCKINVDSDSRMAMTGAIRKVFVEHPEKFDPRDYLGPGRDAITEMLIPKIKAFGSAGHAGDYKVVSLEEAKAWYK
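40 nM FBPA preincubated 10 min at RT with compound (up to 57.5 uM final), then substrate plus GAPDH/TPI/NAD/arsenate coupling and diaphorase/resazurin added. Fluorescence read after 20 min at RT, 525/598 nm.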
A number is an active result; – = inactive; ? = inconclusive; · = no result shown; [ ] = remark or other dose. The entries come from a sample that favours hits as a whole. Unless noted, the call rests on the fitted dose curve; in most records, active means well fitted curve in the direction sought with a large enough effect; inconclusive means small, poorly fitted or top-dose-only effect, or another doubt; inactive means no such curve, though single readings can be large; an effect the other way counts as inactive or inconclusive.

SMILES	Cycloheximide cs	Tb PYK inh	Shiga toxin inh	LmPK inhibitor	Sm TGR inh	FBPA Giardia inh
O=c1oc2ccc(Br)cc2cc1-c1nc(-c2ccccc2)no1	·	–	·	·	–	·
CC(=O)Nc1cc(Cl)c(N=Cc2ccc(O)cc2O)cc1Cl	–	–	–	–	–	?
COC(c1ccccc1)c1nnc(CCC(=O)N(C)CCOc2ccccc2)o1 (stereo not given)	28	–	59	–	·	–
Cc1cccc(CSc2nc3ccncc3n2CC(=O)Nc2ccc(C)c(C)c2)c1	27	·	–	–	–	–
CC1(C)C(c2ccco2)=[N+]([O-])C2(CCCCC2=O)N1O (stereo not given)	–	–	–	–	50µM	–
NC(=O)c1c(NC(=O)c2ccccc2Cl)sc2c1CCC2	38.4	–	50.6	–	?	–
O=C(COC(=O)c1cc(Cl)ccc1Cl)Nc1ccc2[nH]c(=O)[nH]c2c1	·	–	·	·	–	·
O=C(NCCc1ccc(Cl)cc1)c1ccc2nccnc2c1	52.2	–	67.0	–	–	·
CCOc1cc(/C=C\c2nc(O)c([N+](=O)[O-])c(=O)[nH]2)ccc1OC(C)C	–	–	–	–	–	–
CC1C/C(=N\NC(=O)c2cccnc2)CC(C)(C)C1 (stereo not given)	18	–	–	–	–	–
CCCCC(=O)Nc1cc(C(=O)NCCc2ccccc2)ccc1Cl	18	–	–	–	–	–
CC(C)c1ccc(NC(c2nnc(-c3ccccc3)o2)c2ccc(F)cc2Cl)cc1 (stereo not given)	·	–	·	·	–	·
CC(=O)O[C@H]1CCC2C3CCC4=CC(=O)CCC4=C3C=C[C@@]21C (stereo not given in full)	–	–	–	?	5µM	–
Cc1cc2c(C)cc(=O)[nH]c2cc1NC(=O)CCl	–	–	–	–	10µM	–
Cc1cc2oc(=O)cc(C)c2cc1NC(=O)CCC(=O)O	–	–	–	–	–	–
CCN1/C(=C2/SC(=S)N(C)C2=O)C=Cc2cc(C)ccc21	·	–	·	·	·	·
COC(=O)N1C(=O)[C@](CC(C)C)(c2ccccc2)N1C(=O)OC	14.8	–	–	–	7.94µM	–
COc1ccc(-c2cc(=O)c3ccc(F)cc3[nH]2)cc1	–	·	–	·	·	–
O=C(Cn1cnc2onc(-c3ccc(F)cc3)c2c1=O)Nc1ccc(F)c(Cl)c1	·	–	·	·	–	·
S=C(NCc1cccnc1)Nc1ccc(Cl)cc1	–	–	–	–	40µM	–
Clc1ccc(C2=NN(c3ccccc3)C(c3ccco3)C2)cc1 (stereo not given)	44	–	75	–	–	–
Cc1ccc(C2=Nc3ccccc3SC(c3cccc([N+](=O)[O-])c3)C2)cc1 (stereo not given)	35	–	70	–	–	?
S=c1[nH]nc(-c2ccc(Br)cc2)n1Cc1ccco1	–	5.6µM	–	22µM	–	–
CNC(=O)COc1ccc(C=O)cc1OC	–	–	–	–	–	–
Cc1ccccc1NC(=O)CSc1ccc(-c2ccco2)nn1	–	–	–	–	–	–
SMILES	Cycloheximide cs	Tb PYK inh	Shiga toxin inh	LmPK inhibitor	Sm TGR inh	FBPA Giardia inh
Cc1ccc(NC(=O)Cn2c(/C=C/c3ccccc3)nc3ccccc32)cc1C	18	–	–	–	–	–
CN(C(=O)c1cccc(NC(=O)Cc2cccc(NC(=O)C3CCN(C(=O)C4CCCCC4)CC3)c2)c1)C1CCC1	·	–	·	·	·	·
CCC(C)C(CO)NCCCn1cnc(C(=O)Nc2ccc(C)c(C)c2)n1 (stereo not given)	·	–	·	·	·	·
CCOC(=O)N1C(=O)[C@@](CC)(c2ccccc2)N1C(=O)OCC	–	–	–	–	?	–
O=C(O)C1=C[C@H](C2CC2)C[C@H](OCc2ccc(CO)cc2)O1	·	–	·	·	·	·
CCOC(=O)Oc1ccc2c(=O)c(Oc3cccc(C)c3)coc2c1	21	–	–	–	–	–
CCOc1ccc(-c2nnc(NC(=O)C3CCCC3)o2)cc1	34.8	–	42.3	–	–	–
CC(=O)Nc1nc(COc2ccc3ccccc3c2)cs1	52.5	·	96.6	–	–	–
COC(=O)[C@@H]1C[C@H]1[C@@H](NC(=O)c1cccnc1)c1ccccc1	·	·	·	·	·	–
CC(C)(C)c1ccc(C(=O)NC(=S)N2CCCCCC2)cc1	19.8	–	–	–	–	·
O=C(CCNC(=O)C1CCN(S(=O)(=O)c2ccccc2)CC1)Nc1cccc(C(F)(F)F)c1	16.2	–	–	–	–	·
COc1cccc(OC)c1-c1nn2c(-c3cc(-c4ccccc4)n[nH]3)nnc2s1	–	–	–	–	12.6µM	–
COc1cccc(OC)c1C(=O)Nc1nc(COc2ccccc2)cs1	–	–	–	–	–	–
CCOC(=O)N1CCN(Cc2nc3cc(NC(=O)c4cccs4)ccc3n2C)CC1	–	–	–	–	–	–
O=C(Nc1nc(SCc2ccc(F)cc2)ns1)c1ccco1	16	–	–	–	–	–
OC(c1ccccn1)c1c[nH]c2ccccc12 (stereo not given)	–	–	–	–	22µM	–
Cn1nnnc1SCC(=O)NCC(=O)c1ccccc1	–	?	–	–	20µM	–
CC#CCN1c2ccccc2[C@]23C[C@@H](C(=O)OC)N(S(=O)(=O)c4c(C)noc4C)C2=NC(C(=O)OC)=C(C(=O)OC)[C@H]13	·	·	·	–[11.5 µM]	·	–[12.9 µM]
COc1ccccc1OCC(=O)NCc1cccs1	–	–	–	–	–	–
COc1ccc(C2CC(C)(c3ccc(OC)cc3OC)Nc3ccccc3N2)c(OC)c1 (stereo not given)	30	–	63	?	–	–
C#CCOc1ccc(Br)cc1C(c1c(C)[nH][nH]c1=O)c1c(C)[nH][nH]c1=O	–	–	–	–	44.7µM	–
S=c1[nH]nc(Cn2c(-c3ccccn3)nc3ccccc32)n1-c1ccc2c(c1)OCCO2	62	16µM	85	?	–	–
CCOC(=O)N1CCN(C(=S)NC(=O)/C=C/c2ccc(C)cc2)CC1	–	–	–	–	–	·
c1coc(-c2nnc3sc(Cc4cccs4)nn23)c1	–	?	–	–	–	–
CC(c1ccccc1)N1CC(C(=O)N2CCN(Cc3ccc(C#N)cc3)CC2)CC1=O (stereo not given)	·	–	·	·	–	·
Fc1ccc(NC(=S)Nc2cccnc2)c(Cl)c1	–	–	–	–	17.8µM	–
Cn1c(CN2CCCCC2)nc2cc(NC(=O)c3ccccc3)ccc21	36	–	51	–	–	–
